# Screening results deposited in PubChem by Broad Institute.
# A selection: hits, their analogues and other compounds. The true share with any hit is near 8.1%.
# Shh pathway inh: Hedgehog pathway signaling inhibitors, primary screen, luminescence, Shh-LIGHT2 cells, Gli-luciferase | inhibition, % (no concentration beside the values) | 22,000 compounds, 2.1% hits | Shh-LIGHT2 Gli-luciferase reporter, 30 h | AID 2313, 2010;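 active = mean inhibition across valid replicates above about 65%, limit read from the data; inconclusive = mean under the limit, yet half or more replicates past it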;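 note: pathway switched on by Shh-conditioned medium diluted 1 in 25 in low serum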
# PD-1 reversal: activators reversing PD-1 mediated T-cell inhibition, primary screen, luminescence, primary human CD4 T cells, PD-L1 beads. 29,000 tested, under 10 active. activation, % (concentration not given with the values). CellTiter-Glo 96 h; call rule not given here;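 note: 0% = median vehicle wells and 100% = positive control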
# MITF inhib: inhibitors of MITF, primary screen, MITF inhibitor project, cell-based, luminescence; AID 2240, 2010; 37,000 compounds, 0.28% hits; TRPM1 promoter luciferase, 24 h; inhibition, % (concentration not given with the values); in the data active = inhibition above about 85%; inconclusive = no clear call, values can overlap the other calls; inactive = below about 68%;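 note: human melanocyte line stably carrying TRPM1 promoter luciferase reporter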
# NOMO-1 viab: NOMO-1 AML cell viability reduction, primary screen, STK33 inhibitor project, CellTiter-Glo luminescence. NOMO-1 AML viability, 72 h. inhibition, % (concentration not given with the values). 37,000 compounds, 7.5% hits; in the data active = inhibition above about 80%; inconclusive = no clear call, values can overlap the other calls
# Starred values were filed as active, the others as inactive; ? = inconclusive; . = not tested or not shown.
SMILES,Shh pathway inh,PD-1 reversal,MITF inhib,NOMO-1 viab
Cc1ccc(S(=O)(=O)Nc2ccc3c(c2)C(=O)N([C@H](C)CO)C[C@@H](C)[C@@H](CN(C)Cc2ccc(C(=O)Nc4ccccc4N)cc2)O3)cc1,.,-1,25,110*
C[C@@H]1CN([C@@H](C)CO)C(=O)Cc2cc(N(C)C)ccc2O[C@@H]1CN(C)Cc1ccc(Oc2ccccc2)cc1,-3,.,10,106*
O=C(Cn1cnc([N+](=O)[O-])n1)Nc1ccc(N2CCOCC2)c(Cl)c1,.,3,6,41
C[C@@H]1CN([C@@H](C)CO)C(=O)c2cccc(NC(=O)Nc3ccccc3)c2O[C@@H]1CN(C)Cc1ccc2c(c1)OCO2,-54,.,-9,35
O=C(Oc1ccc(C=Nc2ccc(F)cc2)cc1)c1cccs1,-4,-1,-21,11
C/C=C/C1C2OC3=C(C(=O)OC3(C)O)C(=O)C1(C)C1CC(O)C(C)CC1C2O (stereo not given),4,3,7,-9
Cn1c(Cc2cccc3ccccc23)nnc1SCc1ccccc1C#N,.,-2,-8,8
COc1cc(OC)c(C(O)C(C)O)cc1OC (stereo not given),-1,2,2,90*
Cc1cc(NC(=O)CN(c2ccc(Cl)cc2)S(C)(=O)=O)ccc1Br,.,.,-20,23
C[C@H]1CN([C@@H](C)CO)C(=O)c2cccc(NC(=O)CCCCCC(=O)Nc3ccccc3N)c2O[C@H]1CN(C)Cc1ccc(Cl)c(Cl)c1,.,0,47,120*
C[C@@H]1CN([C@@H](C)CO)C(=O)c2cc(NC(=O)Nc3ccccc3)ccc2O[C@@H]1CN(C)Cc1ccc(Cl)c(Cl)c1,39,0,34,112*
CC1CCc2sc3ncnc(NCCN4CCOCC4)c3c2C1 (stereo not given),.,-2,-33,21
Cc1ccc(NS(=O)(=O)c2cc(C(=O)NCC3CCCO3)ccc2Cl)cc1C (stereo not given),.,2,14,10
COc1ccc(NC(=O)Nc2ccc3c(c2)C(=O)N([C@H](C)CO)C[C@H](C)[C@@H](CN(C)Cc2ccc(C(F)(F)F)cc2)O3)cc1,10,-2,27,107*
Cc1ccc(S(=O)(=O)N(C)C[C@H]2Oc3ccc(NC(=O)Nc4ccc(C(F)(F)F)cc4)cc3CC(=O)N([C@@H](C)CO)C[C@H]2C)cc1,12,-4,61,111*
COc1ccc(S(=O)(=O)Nc2ccc3c(c2)C(=O)N([C@H](C)CO)C[C@@H](C)[C@@H](CN(C)Cc2ccc(Oc4ccccc4)cc2)O3)cc1,68*,-1,40,111*
N#Cc1cnc(SCC(=O)NC(=O)Nc2ccccc2)nc1N,9,-1,-17,-19
CCOC(=O)CC1Sc2ccccc2N=C1SCC(=O)Nc1cccc(C(F)(F)F)c1 (stereo not given),6,-5,-7,126*
Cc1csc2sc(C=NCc3cccs3)c(C)c12,-4,-4,-6,122*
C[C@H]1CN([C@@H](C)CO)C(=O)c2cc(NC(=O)Cc3ccccc3)ccc2O[C@H]1CN(C)Cc1ccncc1,.,3,4,92*
COc1c(C(=O)O)ccc2c1CCC(C)(C)O2,-15,.,2,2
C[C@H](CO)N1C[C@H](C)[C@@H](CN(C)Cc2ccc(C(F)(F)F)cc2)Oc2c(NC(=O)C3CCCCC3)cccc2C1=O,-13,-2,43,99*
COc1ccc2c(c1OC)C(=O)OC2[C@H]1c2c(cc3c(c2OC)OCO3)CCN1C (stereo not given in full),-38,.,-2,37
Cc1nn(Cc2ccc(Br)cc2)c(C)c1NC(=O)Cn1nc(C(F)(F)F)c2c1CCCCC2,.,-1,1,34
Cc1cc(O)cc(Oc2cc(C)cc(O)c2O)c1,10,-1,11,61
SMILES,Shh pathway inh,PD-1 reversal,MITF inhib,NOMO-1 viab
O=c1cc(-c2ccccc2)oc2c(O)c(O)ccc12,-1,.,-35,101*
O=C(c1cc2cc(Br)ccc2oc1=O)N1CCCc2ccccc21,-22,0,0,5
COc1cc(CCC(O)CC(O)CCc2ccc(O)c(O)c2)ccc1O (stereo not given),-4,-1,37,11
CCOc1ccccc1-c1nnc(SCC(=O)Nc2ccc(I)cc2)o1,.,-3,26,119*
C/C=C(/C)C(=O)OC1C(OC(C)=O)c2c(ccc3ccc(=O)oc23)OC1(C)C (stereo not given),43,1,0,18
Cc1ccc(Nc2ccc3noc4c3c2C(=O)c2ccccc2-4)cc1,.,-3,-1,127*
CC(C)NC(=O)N(C)C[C@H]1Oc2c(NC(=O)Nc3ccc(C(F)(F)F)cc3)cccc2C(=O)N([C@@H](C)CO)C[C@H]1C,21,-4,24,121*
O=C(CCCCc1ccc(O)cc1)CCc1ccc(O)cc1,28,-1,10,104*
C[C@@H]1CN([C@@H](C)CO)C(=O)c2cc(NC(=O)Cc3cn(C)c4ccccc34)ccc2O[C@H]1CN(C)Cc1ccc(Cl)c(Cl)c1,.,-2,41,97*
Cn1c(SCC(=O)Nc2ccc(F)c(Cl)c2)nnc1-c1ccccc1Cl,.,-1,56,29
Cc1cccc(C)c1OCC(=O)Nc1cccc(C(=O)O)c1,.,3,21,2
Cn1nnnc1SCC(=O)Nc1ccc([N+](=O)[O-])cc1,.,.,-11,57
C=CC(C)(C)[C@@]12C[C@H]3C(=O)N[C@H]([C@@H](C)CC)C(=O)N3[C@@H]1Nc1ccccc12,-51,1,-21,38
CCN(CC(=O)Nc1ccccc1OC)S(=O)(=O)c1ccc2ccccc2c1,.,.,-9,-4
C[C@@H]1CN([C@H](C)CO)C(=O)c2cccc(NC(=O)Nc3ccc4c(c3)OCO4)c2O[C@H]1CN(C)Cc1ccc(-c2ccccc2)cc1,2,-3,4,91*
CCC(C)/C=C(C)/C=C/C1=CC2=C(Cl)C(=O)C(C)(OC(C)=O)C(=O)C2=CN1CCCC(=O)O (stereo not given),1,0,9,101*
C[C@H]1CN([C@@H](C)CO)C(=O)c2cccc(NS(=O)(=O)c3ccccc3)c2O[C@H]1CN(C)Cc1ccc(C(=O)Nc2ccccc2N)cc1,.,0,11,120*
COc1ccc(-n2c(CSc3nnc(-c4ccc(OC)c(OC)c4)n3-c3ccccc3)n[nH]c2=S)cc1,.,0,4,30
C[C@H]1CN([C@@H](C)CO)C(=O)c2cc(NS(=O)(=O)c3ccc(F)cc3)ccc2O[C@@H]1CN(C)Cc1ccc(Oc2ccccc2)cc1,30,-2,15,117*
CC(C)(C)C(=O)Nc1ccc2c(c1)C(=O)C(=O)c1ccccc1-2,88*,-58,97*,98*
C[C@H]1CN([C@@H](C)CO)C(=O)Cc2cc(NC(=O)Nc3ccc(C(F)(F)F)cc3)ccc2O[C@H]1CN(C)Cc1ccc(C(F)(F)F)cc1,-31,-10,34,136*
C[C@H]1CN([C@@H](C)CO)C(=O)Cc2cc(NC(=O)Cc3cn(C)c4ccccc34)ccc2O[C@@H]1CN(C)Cc1ccc(-c2ccccc2)cc1,-18,-2,42,122*
COc1ccc(NC(=O)Nc2ccc3c(c2)C(=O)N([C@@H](C)CO)C[C@H](C)[C@@H](CN(C)Cc2ccc(-c4ccccc4)cc2)O3)cc1,.,-5,8,82*
C[C@@H]1CN([C@@H](C)CO)C(=O)c2cc(NS(=O)(=O)c3ccc(Cl)cc3)ccc2O[C@H]1CN(C)Cc1ccc(-c2ccccc2)cc1,-3,0,27,106*
S=c1nc(-c2ccccc2)n(-c2ccc(Br)cc2)c2c1CCCC2,.,-1,3,35
C[C@@H]1CN([C@@H](C)CO)C(=O)Cc2cc(NC(=O)Nc3ccc(C(F)(F)F)cc3)ccc2O[C@@H]1CN(C)S(=O)(=O)c1ccc(F)cc1,12,-1,17,100*
